# Test results as given in publication PMC7862700, “An all-to-all approach to the identification of sequence-specific readers for epigenetic DNA modifications on cytosine”.
# Legend:
# Experiment in all cases: DAPPL (digital affinity profiling via proximity ligation, sequencing); 10 mM Tris-HCl pH 7.5, 50 mM NaCl, 1 mM DTT, 4% glycerol, room temperature, 30 min; GST-TFs on glutathione beads, 16-mer random dsDNA library, 0.1% formaldehyde crosslink after washing; high values mean tight binding
# FLI1 = molecular target: T1, FLI1 (Homo sapiens, UniProt Q01543 1-452); conditions: protein: recombinant; tags: N-terminal GST; dsDNA, one strand shown
# T1 sequence: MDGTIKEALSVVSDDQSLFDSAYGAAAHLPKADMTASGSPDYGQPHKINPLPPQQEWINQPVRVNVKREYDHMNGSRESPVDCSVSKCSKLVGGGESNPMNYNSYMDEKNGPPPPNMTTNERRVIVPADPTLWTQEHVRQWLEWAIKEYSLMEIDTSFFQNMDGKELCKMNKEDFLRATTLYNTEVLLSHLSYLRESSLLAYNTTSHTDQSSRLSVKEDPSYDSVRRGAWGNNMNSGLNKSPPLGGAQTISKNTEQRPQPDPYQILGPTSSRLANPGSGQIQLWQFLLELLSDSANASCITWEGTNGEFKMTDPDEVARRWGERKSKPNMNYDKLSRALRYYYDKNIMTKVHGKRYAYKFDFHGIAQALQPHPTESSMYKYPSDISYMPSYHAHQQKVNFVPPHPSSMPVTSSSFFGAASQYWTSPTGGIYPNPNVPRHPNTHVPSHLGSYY
# Outline: (§1)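 A tag-only sample was pooled with DNA-barcoded human transcription factors that had been expressed in yeast as GST fusions and captured on glutathione beads. The pools were incubated for 30 min at room temperature with 200 nmole of a random double-stranded 16-mer DNA library in Tris/NaCl/DTT/glycerol buffer, then washed, crosslinked with 0.1% formaldehyde, proximity-ligated (BsaI/T4 ligase, 1 h, 37 °C), PCR-amplified and sequenced on an Illumina NextSeq500. Binding signal is each hexamer's read frequency for a factor divided by its frequency for the tag-only sample.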
# ELK1 = molecular target: T2, ELK1 (Homo sapiens, UniProt P19419 1-428); conditions: protein: recombinant; tags: N-terminal GST; dsDNA, one strand shown
# T2 sequence: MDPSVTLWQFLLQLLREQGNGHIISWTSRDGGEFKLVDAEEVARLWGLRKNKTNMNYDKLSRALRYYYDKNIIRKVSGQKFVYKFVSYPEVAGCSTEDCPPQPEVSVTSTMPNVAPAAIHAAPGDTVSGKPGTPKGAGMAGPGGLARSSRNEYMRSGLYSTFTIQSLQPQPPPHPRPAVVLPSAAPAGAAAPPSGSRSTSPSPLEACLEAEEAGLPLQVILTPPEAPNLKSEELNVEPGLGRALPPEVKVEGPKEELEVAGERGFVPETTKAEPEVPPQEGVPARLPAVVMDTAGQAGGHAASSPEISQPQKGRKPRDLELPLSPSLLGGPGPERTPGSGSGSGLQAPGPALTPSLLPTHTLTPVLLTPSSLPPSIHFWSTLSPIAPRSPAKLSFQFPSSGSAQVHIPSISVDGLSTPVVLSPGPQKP
# Outline: as §1
# GABPA = molecular target: T3, GABPA (Homo sapiens, UniProt Q06546 1-454); conditions: protein: recombinant; tags: N-terminal GST; dsDNA, one strand shown
# T3 sequence: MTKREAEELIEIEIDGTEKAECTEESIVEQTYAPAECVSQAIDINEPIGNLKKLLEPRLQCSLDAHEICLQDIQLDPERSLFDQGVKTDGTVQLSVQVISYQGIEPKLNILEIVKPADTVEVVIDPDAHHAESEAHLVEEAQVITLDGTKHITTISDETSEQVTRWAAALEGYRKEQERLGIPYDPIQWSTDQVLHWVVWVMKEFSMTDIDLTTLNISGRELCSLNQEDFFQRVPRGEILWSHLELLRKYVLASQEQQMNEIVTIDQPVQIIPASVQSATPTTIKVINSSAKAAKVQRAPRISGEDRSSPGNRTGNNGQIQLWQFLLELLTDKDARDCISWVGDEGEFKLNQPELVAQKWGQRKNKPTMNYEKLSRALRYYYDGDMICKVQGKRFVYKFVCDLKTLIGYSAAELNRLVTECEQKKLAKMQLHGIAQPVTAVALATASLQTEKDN
# Outline: as §1
# ERG = molecular target: T4, ERG (Homo sapiens, UniProt P11308 1-479); conditions: protein: recombinant; tags: N-terminal GST; dsDNA, one strand shown
# T4 sequence: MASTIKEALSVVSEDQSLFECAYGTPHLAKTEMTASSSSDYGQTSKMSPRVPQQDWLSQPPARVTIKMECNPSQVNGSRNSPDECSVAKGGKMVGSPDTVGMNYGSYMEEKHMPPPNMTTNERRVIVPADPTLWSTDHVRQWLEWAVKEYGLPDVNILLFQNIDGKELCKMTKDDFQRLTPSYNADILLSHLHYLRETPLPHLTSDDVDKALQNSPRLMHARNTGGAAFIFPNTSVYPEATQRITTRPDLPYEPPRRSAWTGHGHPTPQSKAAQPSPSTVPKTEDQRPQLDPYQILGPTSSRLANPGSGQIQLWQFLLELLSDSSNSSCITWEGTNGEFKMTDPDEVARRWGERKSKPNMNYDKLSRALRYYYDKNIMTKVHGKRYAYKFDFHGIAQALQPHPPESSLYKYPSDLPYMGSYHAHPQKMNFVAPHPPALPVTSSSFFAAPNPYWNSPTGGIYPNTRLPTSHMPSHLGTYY
# Outline: as §1
# ELF1 = ELF1 (Homo sapiens, UniProt P32519 1-619); conditions: protein: recombinant; tags: N-terminal GST; dsDNA, one strand shown
# Outline: as §1
# EHF = molecular target: T5, EHF (Homo sapiens, UniProt Q9NZC4 1-300); conditions: protein: recombinant; tags: N-terminal GST; dsDNA, one strand shown
# T5 sequence: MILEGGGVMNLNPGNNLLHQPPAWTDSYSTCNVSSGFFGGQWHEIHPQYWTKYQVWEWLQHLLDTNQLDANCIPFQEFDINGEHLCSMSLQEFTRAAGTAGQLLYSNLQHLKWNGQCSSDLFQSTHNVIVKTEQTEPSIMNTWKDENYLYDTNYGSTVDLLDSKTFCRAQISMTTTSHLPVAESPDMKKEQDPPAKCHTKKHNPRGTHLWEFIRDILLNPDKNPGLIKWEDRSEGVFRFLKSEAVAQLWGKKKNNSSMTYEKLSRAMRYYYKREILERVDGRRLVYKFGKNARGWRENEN
# Outline: as §1
# SPI1 = SPI1 (Homo sapiens, UniProt P17947 1-270); conditions: protein: recombinant; tags: N-terminal GST; dsDNA, one strand shown
# Outline: as §1
# SPIB = SPIB (Homo sapiens, UniProt Q01892 1-262); conditions: protein: recombinant; tags: N-terminal GST; dsDNA, one strand shown
# Outline: as §1
# ELK3 = molecular target: T6, ELK3 (Homo sapiens, UniProt P41970 1-407); conditions: protein: recombinant; tags: N-terminal GST; dsDNA, one strand shown
# T6 sequence: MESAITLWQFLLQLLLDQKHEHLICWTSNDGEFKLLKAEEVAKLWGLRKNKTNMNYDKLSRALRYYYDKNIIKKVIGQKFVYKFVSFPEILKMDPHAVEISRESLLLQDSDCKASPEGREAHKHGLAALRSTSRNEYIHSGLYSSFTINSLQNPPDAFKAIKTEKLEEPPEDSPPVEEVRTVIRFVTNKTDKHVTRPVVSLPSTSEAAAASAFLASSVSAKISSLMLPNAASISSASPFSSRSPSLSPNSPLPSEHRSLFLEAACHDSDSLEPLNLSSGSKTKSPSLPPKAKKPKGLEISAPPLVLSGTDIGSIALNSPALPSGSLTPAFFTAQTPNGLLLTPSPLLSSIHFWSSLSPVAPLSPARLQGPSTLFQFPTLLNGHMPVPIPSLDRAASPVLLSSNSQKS
# Outline: as §1
# FEV = molecular target: T7, FEV (Homo sapiens, UniProt Q99581 1-238); conditions: protein: recombinant; tags: N-terminal GST; dsDNA, one strand shown
# T7 sequence: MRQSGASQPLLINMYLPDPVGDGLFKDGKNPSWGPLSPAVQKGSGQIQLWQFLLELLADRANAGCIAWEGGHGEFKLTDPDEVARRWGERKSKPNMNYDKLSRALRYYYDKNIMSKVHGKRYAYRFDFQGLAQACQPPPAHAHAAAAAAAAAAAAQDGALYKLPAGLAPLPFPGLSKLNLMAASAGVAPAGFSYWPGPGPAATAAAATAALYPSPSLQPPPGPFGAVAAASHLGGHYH
# Outline: as §1
# ETV5 = ETV5 (Homo sapiens, UniProt P41161 1-510); conditions: protein: recombinant; tags: N-terminal GST; dsDNA, one strand shown
# Outline: as §1
# HSF1 = HSF1 (Homo sapiens, UniProt Q00613 1-529); conditions: protein: recombinant; tags: N-terminal GST; chain copies: 3; dsDNA, one strand shown
# Outline: as §1
# SPIC = molecular target: T8, SPIC (Homo sapiens, UniProt Q8N5J4 1-248); conditions: protein: recombinant; tags: N-terminal GST; dsDNA, one strand shown
# T8 sequence: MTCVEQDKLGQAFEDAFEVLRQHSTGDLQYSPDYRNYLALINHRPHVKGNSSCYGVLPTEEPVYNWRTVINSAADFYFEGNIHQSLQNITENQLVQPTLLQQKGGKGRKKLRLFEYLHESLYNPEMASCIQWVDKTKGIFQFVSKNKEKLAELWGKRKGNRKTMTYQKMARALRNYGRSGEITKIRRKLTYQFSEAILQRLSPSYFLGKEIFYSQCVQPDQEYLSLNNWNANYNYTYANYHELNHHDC
# Outline: as §1
# ELF4 = ELF4 (Homo sapiens, UniProt Q99607 1-663); conditions: protein: recombinant; tags: N-terminal GST; dsDNA, one strand shown
# Outline: as §1
# ELK4 = molecular target: T9, ELK4 (Homo sapiens, UniProt P28324-2 1-405); conditions: protein: recombinant; tags: N-terminal GST; dsDNA, one strand shown
# T9 sequence: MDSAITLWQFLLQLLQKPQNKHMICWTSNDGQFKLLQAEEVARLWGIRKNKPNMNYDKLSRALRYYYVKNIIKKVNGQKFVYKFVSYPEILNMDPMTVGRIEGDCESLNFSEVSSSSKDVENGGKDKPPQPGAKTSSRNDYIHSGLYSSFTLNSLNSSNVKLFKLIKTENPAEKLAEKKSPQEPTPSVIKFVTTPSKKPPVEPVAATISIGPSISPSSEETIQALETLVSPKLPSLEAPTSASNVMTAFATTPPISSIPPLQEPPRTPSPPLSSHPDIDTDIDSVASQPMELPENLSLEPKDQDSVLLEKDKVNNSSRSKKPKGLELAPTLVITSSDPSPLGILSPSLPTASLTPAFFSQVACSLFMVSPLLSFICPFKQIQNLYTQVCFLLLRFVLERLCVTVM
# Outline: as §1
# ETV2 = molecular target: T10, ETV2 (Homo sapiens, UniProt O00321 1-342); conditions: protein: recombinant; tags: N-terminal GST; dsDNA, one strand shown
# T10 sequence: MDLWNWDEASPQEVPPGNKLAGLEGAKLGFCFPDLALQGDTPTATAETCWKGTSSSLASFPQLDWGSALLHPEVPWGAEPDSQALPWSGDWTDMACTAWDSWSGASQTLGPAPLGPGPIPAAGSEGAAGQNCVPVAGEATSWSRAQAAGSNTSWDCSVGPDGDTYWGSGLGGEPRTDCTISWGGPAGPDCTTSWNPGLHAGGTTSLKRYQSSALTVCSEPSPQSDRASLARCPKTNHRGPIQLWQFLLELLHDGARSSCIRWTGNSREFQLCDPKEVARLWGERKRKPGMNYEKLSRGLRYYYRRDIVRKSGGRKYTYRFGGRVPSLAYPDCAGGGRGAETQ
# Outline: as §1
# ELF3 = molecular target: T11, ELF3 (Homo sapiens, UniProt P78545 1-371); conditions: protein: recombinant; tags: N-terminal GST; dsDNA, one strand shown
# T11 sequence: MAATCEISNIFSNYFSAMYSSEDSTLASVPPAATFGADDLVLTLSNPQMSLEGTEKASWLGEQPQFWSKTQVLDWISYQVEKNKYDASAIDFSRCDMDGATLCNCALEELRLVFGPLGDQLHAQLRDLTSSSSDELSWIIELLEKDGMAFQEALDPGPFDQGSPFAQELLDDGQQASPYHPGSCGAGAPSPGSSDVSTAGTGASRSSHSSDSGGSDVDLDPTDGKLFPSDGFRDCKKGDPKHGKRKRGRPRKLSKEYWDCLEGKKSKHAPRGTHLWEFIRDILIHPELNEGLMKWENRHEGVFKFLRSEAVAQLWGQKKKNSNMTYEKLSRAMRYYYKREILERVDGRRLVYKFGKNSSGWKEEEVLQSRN
# Outline: as §1
# CRX = CRX (Homo sapiens, UniProt O43186 1-299); conditions: protein: recombinant; tags: N-terminal GST; dsDNA, one strand shown
# Outline: as §1
# ETV1 = ETV1 (Homo sapiens, UniProt P50549 1-477); conditions: protein: recombinant; tags: N-terminal GST; dsDNA, one strand shown
# Outline: as §1
# Chain of SPIB (Q01892 whole entry): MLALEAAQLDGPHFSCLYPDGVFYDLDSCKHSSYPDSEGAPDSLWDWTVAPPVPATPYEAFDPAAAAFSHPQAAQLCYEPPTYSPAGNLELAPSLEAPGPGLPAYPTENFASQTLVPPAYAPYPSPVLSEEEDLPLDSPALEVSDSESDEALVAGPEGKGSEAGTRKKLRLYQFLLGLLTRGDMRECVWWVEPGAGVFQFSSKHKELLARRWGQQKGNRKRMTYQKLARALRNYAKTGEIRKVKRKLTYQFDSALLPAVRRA
# Chain of CRX (O43186 whole entry): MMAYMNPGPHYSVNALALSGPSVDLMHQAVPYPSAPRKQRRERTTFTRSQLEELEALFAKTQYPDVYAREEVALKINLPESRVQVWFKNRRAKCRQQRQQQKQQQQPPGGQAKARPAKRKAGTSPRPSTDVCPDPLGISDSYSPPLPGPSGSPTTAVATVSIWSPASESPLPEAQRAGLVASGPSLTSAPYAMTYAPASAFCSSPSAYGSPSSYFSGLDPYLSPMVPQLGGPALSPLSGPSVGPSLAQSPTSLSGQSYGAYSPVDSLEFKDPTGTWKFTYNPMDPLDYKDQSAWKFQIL
# Chain of ETV5 (P41161 whole entry): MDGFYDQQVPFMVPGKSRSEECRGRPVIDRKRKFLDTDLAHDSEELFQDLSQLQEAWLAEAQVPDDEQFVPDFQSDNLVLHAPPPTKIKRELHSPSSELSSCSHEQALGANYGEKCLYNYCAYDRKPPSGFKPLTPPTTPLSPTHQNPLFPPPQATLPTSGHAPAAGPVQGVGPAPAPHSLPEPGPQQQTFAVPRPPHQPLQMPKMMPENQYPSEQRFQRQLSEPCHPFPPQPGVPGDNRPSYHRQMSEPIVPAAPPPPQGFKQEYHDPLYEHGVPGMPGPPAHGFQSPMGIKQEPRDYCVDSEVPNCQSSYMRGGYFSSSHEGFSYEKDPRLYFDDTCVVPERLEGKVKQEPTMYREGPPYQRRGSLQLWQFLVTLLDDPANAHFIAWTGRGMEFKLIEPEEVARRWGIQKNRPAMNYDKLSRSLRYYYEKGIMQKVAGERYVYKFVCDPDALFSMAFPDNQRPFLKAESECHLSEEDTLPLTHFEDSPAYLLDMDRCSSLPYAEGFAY
# Chain of HSF1 (Q00613 whole entry): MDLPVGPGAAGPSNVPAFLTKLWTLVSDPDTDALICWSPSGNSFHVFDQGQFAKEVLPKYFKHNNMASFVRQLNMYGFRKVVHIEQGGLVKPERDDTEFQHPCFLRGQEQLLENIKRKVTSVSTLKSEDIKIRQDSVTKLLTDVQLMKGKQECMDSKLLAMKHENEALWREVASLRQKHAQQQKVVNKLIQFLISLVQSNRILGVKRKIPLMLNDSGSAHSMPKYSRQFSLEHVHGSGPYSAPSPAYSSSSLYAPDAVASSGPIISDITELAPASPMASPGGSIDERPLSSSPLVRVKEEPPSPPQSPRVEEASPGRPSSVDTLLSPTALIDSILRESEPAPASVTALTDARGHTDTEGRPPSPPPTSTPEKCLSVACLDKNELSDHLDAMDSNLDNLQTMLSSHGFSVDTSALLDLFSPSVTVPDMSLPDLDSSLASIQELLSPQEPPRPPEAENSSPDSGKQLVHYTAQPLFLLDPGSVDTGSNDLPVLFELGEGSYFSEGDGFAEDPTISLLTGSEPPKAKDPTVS
# Chain of ELF1 (P32519 whole entry): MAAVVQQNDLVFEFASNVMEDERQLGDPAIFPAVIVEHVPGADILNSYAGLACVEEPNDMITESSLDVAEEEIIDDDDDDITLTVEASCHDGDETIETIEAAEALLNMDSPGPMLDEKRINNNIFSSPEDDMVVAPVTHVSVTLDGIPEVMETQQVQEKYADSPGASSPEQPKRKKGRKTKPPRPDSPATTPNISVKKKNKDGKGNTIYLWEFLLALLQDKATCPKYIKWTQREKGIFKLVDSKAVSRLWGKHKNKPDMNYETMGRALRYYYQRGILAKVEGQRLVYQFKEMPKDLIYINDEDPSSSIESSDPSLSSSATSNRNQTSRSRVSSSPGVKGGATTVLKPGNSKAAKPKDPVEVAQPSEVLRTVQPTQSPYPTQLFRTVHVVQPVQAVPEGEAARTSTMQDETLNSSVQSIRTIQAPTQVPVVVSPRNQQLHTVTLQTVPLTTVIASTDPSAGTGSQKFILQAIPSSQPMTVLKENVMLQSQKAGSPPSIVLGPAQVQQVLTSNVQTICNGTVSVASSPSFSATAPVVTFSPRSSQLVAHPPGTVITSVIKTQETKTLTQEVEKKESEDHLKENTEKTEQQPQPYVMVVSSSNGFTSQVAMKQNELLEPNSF
# Chain of ETV1 (P50549 whole entry): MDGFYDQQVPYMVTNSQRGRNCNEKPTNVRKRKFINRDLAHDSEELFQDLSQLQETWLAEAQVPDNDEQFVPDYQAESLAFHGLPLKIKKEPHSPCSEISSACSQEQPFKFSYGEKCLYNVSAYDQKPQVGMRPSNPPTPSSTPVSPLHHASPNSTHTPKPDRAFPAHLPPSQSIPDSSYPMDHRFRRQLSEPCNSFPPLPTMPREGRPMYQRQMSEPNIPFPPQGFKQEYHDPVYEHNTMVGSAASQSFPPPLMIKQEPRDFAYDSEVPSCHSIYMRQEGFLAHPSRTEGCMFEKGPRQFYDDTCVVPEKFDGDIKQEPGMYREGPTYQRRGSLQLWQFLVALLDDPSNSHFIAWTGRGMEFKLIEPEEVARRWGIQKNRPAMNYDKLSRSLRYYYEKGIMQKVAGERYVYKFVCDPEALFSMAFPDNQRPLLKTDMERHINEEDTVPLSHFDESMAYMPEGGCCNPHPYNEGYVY
# Chain of ELF4 (Q99607 whole entry): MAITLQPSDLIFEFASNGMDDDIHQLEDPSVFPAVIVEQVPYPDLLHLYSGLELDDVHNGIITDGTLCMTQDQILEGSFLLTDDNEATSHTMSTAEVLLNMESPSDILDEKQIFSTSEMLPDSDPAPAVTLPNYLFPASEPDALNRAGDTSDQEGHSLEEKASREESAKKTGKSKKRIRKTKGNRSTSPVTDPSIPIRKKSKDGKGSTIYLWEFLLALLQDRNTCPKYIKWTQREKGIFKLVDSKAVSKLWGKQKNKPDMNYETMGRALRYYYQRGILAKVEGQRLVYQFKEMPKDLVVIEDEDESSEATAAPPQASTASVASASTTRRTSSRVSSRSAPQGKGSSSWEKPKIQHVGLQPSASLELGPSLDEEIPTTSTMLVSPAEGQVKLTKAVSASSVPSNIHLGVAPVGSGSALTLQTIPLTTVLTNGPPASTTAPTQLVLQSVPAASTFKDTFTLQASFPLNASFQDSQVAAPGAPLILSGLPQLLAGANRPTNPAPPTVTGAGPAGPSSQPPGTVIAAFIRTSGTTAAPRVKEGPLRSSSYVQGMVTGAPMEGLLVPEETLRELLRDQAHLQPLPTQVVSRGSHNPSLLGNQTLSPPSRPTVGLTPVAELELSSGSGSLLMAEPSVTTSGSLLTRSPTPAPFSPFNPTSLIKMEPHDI
sequence,measurement,setting,value
AAATAA,binding signal,FLI1,"1.27 fold enrichment (6-mer frequency, TF over GST control)"
same,binding signal,ELK1,"1.32 fold enrichment (6-mer frequency, TF over GST control)"
same,binding signal,GABPA,"1.33 fold enrichment (6-mer frequency, TF over GST control)"
same,binding signal,ERG,"1.37 fold enrichment (6-mer frequency, TF over GST control)"
same,binding signal,ELF1,"1.33 fold enrichment (6-mer frequency, TF over GST control)"
same,binding signal,EHF,"1.29 fold enrichment (6-mer frequency, TF over GST control)"
same,binding signal,SPI1,"1.32 fold enrichment (6-mer frequency, TF over GST control)"
same,binding signal,SPIB,"1.39 fold enrichment (6-mer frequency, TF over GST control)"
same,binding signal,ELK3,"1.33 fold enrichment (6-mer frequency, TF over GST control)"
same,binding signal,FEV,"1.29 fold enrichment (6-mer frequency, TF over GST control)"
same,binding signal,ETV5,"1.37 fold enrichment (6-mer frequency, TF over GST control)"
same,binding signal,HSF1,"1.48 fold enrichment (6-mer frequency, TF over GST control)"
same,binding signal,SPIC,"1.27 fold enrichment (6-mer frequency, TF over GST control)"
same,binding signal,ELF4,"1.32 fold enrichment (6-mer frequency, TF over GST control)"
same,binding signal,ELK4,"1.34 fold enrichment (6-mer frequency, TF over GST control)"
same,binding signal,ETV2,"1.28 fold enrichment (6-mer frequency, TF over GST control)"
same,binding signal,ELF3,"1.43 fold enrichment (6-mer frequency, TF over GST control)"
same,binding signal,CRX,"1.71 fold enrichment (6-mer frequency, TF over GST control)"
same,binding signal,ETV1,"1.3 fold enrichment (6-mer frequency, TF over GST control)"
